Experimental findings from the supplement of paper PMC6555819 are described below.

For this experiment, the system named is LXRa homodimer (NR concentration 270 nM). As to the kind of experiment: PBM binding z-score (relative to random genomic background probes); higher = stronger binding; sequences stand for … in GC…GCGATTGACAGCGTAGAATGAAGG
The essentials: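 Probes were double-stranded and carried 34-nt variable regions with direct-repeat seeds, single-nucleotide variants, half-site ablations and random human genomic background sequences, printed on custom Agilent 4×180K protein-binding microarrays. Arrays were incubated 1 h with ligand-free nuclear receptor dimers in PBS pH 7.4, 2% milk, 0.02% Triton X-100, 1 mM DTT, 0.2 mg/mL BSA and 0.4 mg/ml salmon testes DNA. Antibodies against each partner (one per run) detected binding, and scanned fluorescence was regression-normalized. Binding z-scores use the random background probes as reference.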
In turn, GCAGACAGGTGAAACGCAGATAACTCAGGGTGGC had a PBM binding z-score of -0.429.
In turn, AGAATGAGGTTAAGATCACGGAAACAGAATACAT registered a PBM binding z-score of 0.0665.
Then ATCGAAAGGTCGTAGGTGAGTATACCCACCCGAA, with 0.335; and CCTATTAGTCGACCATAAGGGCAACCGAAGCTCG, with -0.217.
In the case of ACAGACAGGTGATGGAGGTAACTCAGGCTATCAT, the PBM binding z-score is -0.062.
In the case of TCTAGCAGGCCAGAGGGTCACTCCAGAGGTACGG it was -0.544; in that of AGAACTAGGGCACGCTGAGTTGATAGCAGAGTAG, -0.762.
Consider CGTCAAAGTTCAAGGTAACTTAACAGAAAGCAGC, for which the PBM binding z-score is 2.56.
The sequence CCTAGCAGGCCAAACTGGGTCACTCAAGGCTTGA returned a PBM binding z-score of -0.345.
In the case of TAAATGAGGTTATAAGATCAGGGAACGTTGCAAA it was 0.212; in that of CCTACTGGGCCACGAAAGGTCATTAATTCAGTGA, 4.76.
In the case of GCTGCTAGGTCAACTGATGGACAGCTAAAGCTCG it was -0.308; in that of AATCGGAGGACAAAGGTCAGAGCTACGCCAGTGA, 1.79.
On to TCGAGTAGGTTAGTCGGGGCATTCAGCCAACATA, for which the PBM binding z-score is -0.628.
TCATATAGGTAAACAGGTGAAATTCCGTAAGTTA came in with a PBM binding z-score of 0.35.
The sequence CGAACTAGGTCATCCAGGACAGTGAGTACATTGA yielded a PBM binding z-score of 0.741.
Turning to ATACCAAGGTGATCGTGAGGTCGCTGATACTAAC, the PBM binding z-score was 0.154.
In the case of TCGAGTAGGTTCGTCGGGGCATTCAGCCAACATA it was -0.315; in that of TAGCCTAGGTCAGATAGGGCCAGTATACGCTATA, -0.0979.
As for CAAACTAGGTCACCGGAAGGTCACAGTCCGCATG, the PBM binding z-score is 4.03.
CACACTAGGTCAAGGTCAAAGTCGGTTTGTGCCA gave a PBM binding z-score of 5.26.
In the case of ACTATTAGTTGAGACGAGGGCAACCAATAGGTTG it was -0.167.
For ATATGTAGGGTAGCTGGGGTCATTCAGACTAGGC, the PBM binding z-score was found to be 2.16.
For CCGAGTAGGATATGGGGCATTCAGGCAACGGTGA, the PBM binding z-score was -0.104.
Then ATCGACAGGTCGTGAGGTGAGTATACAGAAAGGC, with 0.0757.
Then GCGTCTGGGGCATCAGCAGGTTACCATAACTTAA, with -0.529.
Consider CCGACTGGGGCAAGGCTACCATAACGCACAGCCA, for which the PBM binding z-score is -0.467.
The sequence CAAACTAGGTCACCGGTAGGTCAAAGTCCGCATG showed a PBM binding z-score of 3.87.
For TCTTGTAGATCAGCAGTTTAAGAAAGCTGGCCAA, the PBM binding z-score was -0.271.
In the case of CAGCCTAGGTCAGGCCCAGTATAGGAGGAACGTT it was -0.444; in that of ATATATAGGTTAGCTGGGGTCATTCAGACTAGGC, 3.51.
Sequence GCTTACGGTTCAAAGGTTATAGCATGAATAGAAT gave a PBM binding z-score of 0.505.
AGAATGAGGTTACCGAAGATCAGGGAAACGCTTG: the PBM binding z-score is -0.477.
In the case of AGAATGAGGTTATCCGTAGATCAGGGAAGAAAGT it was -0.212.
TGAATGAGGTTAAAGATCAGGGAACGTGGCGTCG came in with a PBM binding z-score of -0.304.
In the case of AGAATGAGGGTATTAAGATCAGGGAATTGCGGTC it was -0.107; in that of CTACCAACGTGAACAAGGTCGTTGATTACTATTC, 0.667; in that of ACTAGTCGGTCAGCTGAGGTCACACACAATTCGG, 4.97.
CCTTGGAGGACAGAAGGTCAGAGCTGTCCGCTTT registered a PBM binding z-score of 0.306.
TGTCAAGGTTCAAAGGTAACGTAAGTATCCACAC returned a PBM binding z-score of 1.39.
